The results in this text go back to PubChem BioAssay AID430 (Sanford-Burnham Center for Chemical Genomics, 2006).

The structures appear in SMILES notation. The whole screen tested about 63,000 compounds, of which about 1,100 (1.7%) were called active. This is one part of a sample in which actives are shown more often than they occur. Entries with a potency or affinity are not part of this list. Values without a mark were called inactive. Cut-off read from the data, not from the text of the source: active = cytotoxicity above about 50%; inactive = the rest.

The nature of this test: cytotoxicity in HPDE-C7 cells, cell-based, fluorescence, HTS (AID 430).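 Note: cells exposed to compound for 48 hours before viability readout; 0% = vehicle and 100% = reference cytotoxic drug.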 Particulars: HPDE-C7 pancreatic duct cells viability, at 10 µM, hits give high values.
Regarding `CC(C)NC(=O)CN(C)S(=O)(=O)c1ccc(F)cc1`, the cytotoxicity was 1.5%.
With `Cc1cc(N2CCN(C(=O)c3ccco3)CC2)n2nc(C)c(-c3ccccc3)c2n1` the figure was 7.9%.
On to `CCCc1nc(NCc2ccco2)c(C#N)c2c1COC(C)(C)C2`, for which the cytotoxicity was -13.3%.
With `COc1cc(C(=O)N2CCN(c3cccc(C)c3C)CC2)cc(OC)c1OC` the figure was 67.4% (active).
With `CCOC(=O)c1sc(NC(=O)CSc2nnc(-c3ccco3)n2CC)c(C(=O)OCC)c1C` the figure was 31.5%; with `CCc1ccccc1NC(=O)CCc1nc(-c2ccc(C)cc2)no1`, -5.6%.
Then `O=C(NCC(F)(F)F)Nc1nnc(C(F)(F)F)s1`, with 12.3%; and `COc1ccc(C(=O)OCn2nnc3ccccc3c2=O)cc1OC`, with 6.3%; and `CCn1c(C(=O)NCc2cccnc2)cc2sc(Cl)cc21`, with 1.8%.
Consider `O=C(Nc1cccnc1)c1cc(-c2cccs2)on1`, for which the cytotoxicity was 14.1%.
With `CCC(C)(C)n1nnnc1C(c1cc2ccc(OC)cc2[nH]c1=O)N1CCc2ccccc21` (stereo not given) the figure was 50.8% (active).
With `c1ccc(CN2CCN(c3ncnc4nc[nH]c34)CC2)cc1` the figure was 8.4%; with `COc1ccc(/C(O)=C2/C(=O)C(=O)N(Cc3cccnc3)C2c2ccccn2)cc1` (stereo not given), -4.2%; with `COCCN1CSC(=S)N(Cc2ccco2)C1`, 50.6% (active).
With `Cn1c(Cn2c(=O)sc3ccccc32)nnc1SCc1ccc(F)cc1` the figure was -3.2%; with `O=C(Cc1cn2ccsc2n1)Nc1nc2c(s1)CN(Cc1ccccc1)CC2`, -4.7%.
`CCOC(=O)CSc1nc2cc(C(=O)N3CCC(C(N)=O)CC3)ccc2c(=O)n1-c1ccccc1`: the cytotoxicity was -8.3%.
Then `COC(=O)CSc1nnc(CSc2nc(C)cc(C)n2)n1Cc1ccco1`, with -2.1%; and `Cc1ccc2c(COn3nnc4ccc(S(=O)(=O)N(C)C)cc43)cc(=O)oc2c1C`, with -2.2%.
Then `O=C(O)c1[nH]c2ccc(Cl)cc2c1CC(=O)N1CCN(c2ccccc2)CC1`, with 5.3%.
With `Cc1c(C(=O)NCCC2=CCCCC2)oc2ccc(S(=O)(=O)N3CCOCC3)cc12` the figure was 52.5% (active); with `O=C(Cn1c(=O)n2ncnc2c2c3c(sc21)CCCC3)c1ccccc1`, -18.5%.
Regarding `CC(C)OC(=O)CC(=O)CSc1nc2c(cc1C#N)CCC2`, the cytotoxicity was 49.9%.
With `CCCc1[nH]nc2c1C(c1ccc(OC)cc1OC)C(C#N)=C(N)O2` (stereo not given) the figure was -5%.
With `N#Cc1c(N2CCCC2)nc(N)c2c(N)nc(N3CCCC3)cc12` the figure was 1.9%.
Then `CCOC(=O)c1sc(NCCNc2nc(C)c(C(=O)OCC)s2)nc1C`, with -1.3%.
`COc1ccc(-n2nnnc2SCC(=O)c2cccc(OC)c2)cc1`: the cytotoxicity was 6.3%.
For `Cc1cc(NC(=O)COC(=O)C(Nc2ccc(C(F)(F)F)cc2Cl)C(C)C)no1` (stereo not given), the cytotoxicity was 54.8% (active).
With `COC(=O)CC1=NC(=O)CS1` the figure was 0.6%.
Turning to `CCN(CC)c1ccc2cc(-c3nc4ccccc4[nH]3)c(=O)oc2c1`, the cytotoxicity was 30.8%.
With `O=C(c1ccncc1)N1CCN(C(=O)c2cccs2)CC1` the figure was -5.3%.
With `CCCCN(CC)S(=O)(=O)c1ccc(C(=O)Nc2nnc(-c3ccccc3Cl)o2)cc1` the figure was 59.8% (active).
On to `N#Cc1nc(-c2ccc(OCc3ccc(Cl)cc3)cc2)oc1NCc1cccnc1`, for which the cytotoxicity is 53.4% (active).
Then `CCOC(=O)c1c(NC(=O)CSc2n[nH]c(N)n2)sc(CC)c1C`, with -3.3%; and `COc1cc(NC(=O)c2c(F)c(F)c(F)c(F)c2F)c(OC)cc1Cl`, with 55.4% (active).
With `O=C(c1cc2nc(-c3ccco3)cc(C(F)(F)F)n2n1)N1CCN(c2ccccc2)CC1` the figure was -3%; with `Cc1cc(C)c2c(=O)n(CC(=O)NCCCN3CCN(c4ccccc4F)CC3)sc2n1`, 88.5% (active); with `Cc1ccccc1S(=O)(=O)Cc1ccc(C(=O)N2CCN(C3CCCCC3)CC2)o1`, -7%.
Then `COc1cccc(-c2nc(NC(C)(C)C)c3ccccc3n2)c1O`, with 10.9%; and `CC(C)c1nc(N2CCN(C(=O)c3ccco3)CC2)c2c3c(sc2n1)CCCC3`, with -21.7%.
For `CC1=NC(Nc2nc(C)c3ccccc3n2)=NC(C)(C)C1`, the cytotoxicity is 1.1%.
As to `COc1ccc(C)cc1NC(=O)COCC(=O)O`, the cytotoxicity is -11.8%.
Consider `Cc1ccc(-c2csc(N3CCC(NS(=O)(=O)c4ccc5c(c4)OCCO5)CC3)n2)cc1`, for which the cytotoxicity was 54.6% (active).
On to `COc1c(Cl)cc(Cl)cc1/C=N/n1cnnc1`, for which the cytotoxicity was -1.3%.
Then `CCOc1ccc(-c2nnc3ccc(SCC(=O)N4CCN(c5ccccc5)CC4)nn23)cc1`, with 56.6% (active); and `COc1ccc(CNC(=O)C2CCN(S(=O)(=O)c3cccc4cccnc34)CC2)cc1`, with 2%.
Take `CCc1nc(N2CCN(C(=O)c3ccccc3)CC2)c(C#N)c2c1COC(C)(C)C2`: the cytotoxicity was -1%.
With `O=S(=O)(c1cccc(Cl)c1Cl)N1CCCCC1` the figure was -8.6%; with `O=C1CC(c2ccco2)CC(O)=C1C=NCCO` (stereo not given), 5.2%.
Then `CC(C)C(=O)Nc1ccc(NC(=O)c2ccco2)cn1`, with -9.5%; and `O=C(COC(=O)CCOc1ccccc1)Nc1ccc(Cl)cn1`, with 0.1%.
With `CC1=CCC(C(C)(C)NC(=O)c2ccccc2)C/C1=N\O` (stereo not given) the figure was -14.7%; with `Cc1csc2ncc(C(=O)Nc3ccccc3Cl)c(=O)n12`, -6.7%.
For the compound `COC(=O)C1=C(N)OC2=C(C(=O)CC(C)(C)C2)C1c1ccoc1` (stereo not given), the cytotoxicity was -0.4%.
Then `CCOc1ccc(-c2n[nH]c(C)c2-c2ccccc2OC)c(O)c1`, with -12.5%; and `O=C(Cc1ccccc1)N1CCCC1c1ccccc1` (stereo not given), with -22.3%.
With `COc1ccccc1CNC(=O)C1CCCN(S(=O)(=O)c2c(C)[nH]c(=O)[nH]c2=O)C1` (stereo not given) the figure was -20.9%; with `CCSC1=C(C#N)C(c2ccccc2OC)CC(=O)N1` (stereo not given), -4.8%.
With `N#CC1=C2SCN(c3ccccc3)CN2C(=O)CC1c1cccs1` (stereo not given) the figure was -3.1%; with `COc1cc(NC(=O)Nc2cccc(Cl)c2)c(OC)cc1NC(=O)CN1CCCCC1`, 83.1% (active).
For the compound `C/C=C/COc1nc2c(c(=O)n(C)c(=O)n2C)n1C`, the cytotoxicity was -4%.
Then `O=C(CSc1nnc(-c2ccccc2)o1)n1c2c(c3ccccc31)CCCC2`, with 53.3% (active); and `C=C(C)COc1ccc2c3c(c(=O)oc2c1OCC(=C)C)CCC3`, with 11.5%.
With `Cn1c(Cn2nnc3ccccc32)nnc1SCC(=O)N1c2ccccc2CCc2ccccc21` the figure was -18%.
With `O=C1CC(c2cccs2)c2cc3c(cc2N1)OCCO3` (stereo not given) the figure was 5.6%; with `O=C(NC1CCCCC1)NC1(C(=O)NCCCN2CCOCC2)CCCCC1`, -1.8%.
`CCOC(=O)c1c(NC(C)=O)sc2c(O)cccc12`: the cytotoxicity is 21.8%.
Turning to `CCCN(S(=O)(=O)c1ccc(OCC)cc1)S(=O)(=O)c1cccs1`, the cytotoxicity was -20.2%.
With `Cc1ccc(Cn2c(=N)c(C(=O)NCc3ccco3)cc3c(=O)n4ccccc4nc32)cc1` the figure was -10.8%; with `C=C1[C@@H](C)C2[C@H](Cc3ccccc3)NC(=O)[C@]23OC(=O)CC[C@H](O)CCC[C@H](C)C/C=C/[C@H]3[C@@H]1O` (stereo not given in full), 67.8% (active).
`Nc1nc(NC(=O)c2ccco2)nn1-c1ccccc1`: the cytotoxicity was 2%.
Consider `CCOC(=O)C1CCCN(CCCc2ccccc2)C1` (stereo not given), for which the cytotoxicity was -2.8%.
Then `Cn1c(=O)cc(OCC(=O)N2CCCc3ccccc32)c2ccccc21`, with -9.1%; and `CCCc1cc(N2CCCC(C(=O)Nc3cc(Cl)ccc3OC)C2)n2ncnc2n1` (stereo not given), with -9.9%; and `N#Cc1nc(Cc2ccccc2)oc1NCc1cccnc1`, with -12.4%.
With `Cn1c(N)c(C(=O)COC(=O)c2ccc3c(c2)OCCO3)c(=O)n(C)c1=O`, the cytotoxicity was -1.5%.
As to `CC1CCCC(NS(=O)(=O)c2ccc3c(c2)OCCO3)C1C` (stereo not given), the cytotoxicity was -7.8%.
With `O=C1c2[nH]nc(-c3ccccc3O)c2C(c2cccc(Cl)c2)N1CC1CCCO1` (stereo not given) the figure was 32.4%; with `CCCCOC(=O)c1ccc(NC(C)=O)cc1`, -11.4%; with `COc1ccc(OC)c(C(O)c2coc3ccc(O)c(CN4CCOCC4)c23)c1` (stereo not given), 1.7%.
Then `COc1ccc(OC)c(NC(=O)c2nnn(Cc3ccc(Br)cc3F)c2N)c1`, with 18.8%; and `CCCC(=O)c1ccc(N2CCN(C(=O)c3ccc(Br)cc3)CC2)c(F)c1`, with -6.3%; and `CCOC(=O)C(C)Oc1cccc2c(=O)n(CC(=O)NCc3ccco3)ccc12` (stereo not given), with 65.7% (active).
With `CCOC(=O)COn1c(=O)c[n+]([O-])c2ccccc21` the figure was -1.5%; with `OCCNc1nc(Nc2ccccc2)nc(Nc2ccccc2)n1`, 2.2%.
In the case of `N#Cc1c(N2CCN(C(=O)c3ccco3)CC2)nc(-c2ccccc2)c2c1CCCC2`, the cytotoxicity was 9.1%.
With `O=S(=O)(c1ccc(F)c(Cl)c1)N1CCCC1` the figure was 11.7%; with `CN1CC2(Cc3c1ccc1ccccc31)C(=O)OC(C)(C)OC2=O`, 80.9% (active); with `COc1ccc(CCC(=O)NCc2ccco2)cc1`, -5.5%.
Then `CCC(C)Nc1nc(-c2cccc(OC)c2O)nc2ccccc12` (stereo not given), with 107% (active).
With `CCOC(=O)CS(=O)(=O)c1nc(-c2ccccc2)cc(C(F)(F)F)n1` the figure was 27.1%; with `Cc1nc(Nc2ccncc2)c2oc3ccccc3c2n1`, -28.9%; with `COc1cccc(CNC(=O)C2CCN(S(=O)(=O)N3CCCC3)CC2)c1`, -7.2%.
In the case of `O=C(CSCc1cccc(Br)c1)N1CCOCC1`, the cytotoxicity was -8.7%.
With `CCCCOC(=O)CSc1nc(N)c(C#N)c(-c2ccc(OCC)cc2)c1C#N` the figure was 5.1%.
